# gsp antagonist: antagonizes gsp, the McCune-Albright syndrome mutation | gsp-mutant cells, cAMP HTRF, 30 min | Potency, µM (doses to about 76.9 µM), inactives show top-dose activity change, negative = inhibition, usual class: inhibitors | 0.4% of 340,000 active; calls by dose curve; cell line not stated here;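 further: intracellular cAMP measured with PDE inhibitor Ro 20-1724 present during compound exposure; potency means the concentration at half of the fitted maximal effect; on the % scale 0 is the no-effect control and ±100 the full control effect; nearly all actives have a fitted effect of over 65% in size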
#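 Cells in G418 medium, seeded 16-24 h, 37C; buffer exchange to DPBS + 1 mM CaCl2, 0.5 mM MgCl2, 0.05% BSA; cpds in DMSO + […] (300 uM stock), 30 min 37C; HTRF cAMP detection.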
# Glioma ERSR ind: ER stress response induction in glioma | U87-MG GRP78 promoter luciferase reporter, 16 h | Potency, µM, for inactives: at the top dose activation, actives largely listed as activators | 0.02% of 420,000 active | AID 602332; active means well fitted activation curve with a large enough effect; inconclusive means small, poorly fitted or top-dose-only effect; inactive means no such curve, though single readings can be large or run the other way; further: potency means the concentration at half of the fitted maximal effect; series mostly up to about 76 µM; % of control where 0% means no effect; nearly all actives have a fitted effect of over 35% in size
#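 Stably transfected U87-MG glioma cells carrying a GRP78-based luciferase sensor; 16 h compound incubation. Luminescence end-point read 10 min after Bright-Glo addition at room temperature.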
# gsp agonist: gsp mutant agonism; Potency, µM (series often up to 76.9 µM), for inactives: at the highest dose activation (cAMP increase), usual class: activators; 0.13% of 340,000 active; gsp mutant cells, cAMP HTRF, 30 min; active means well fitted activation curve with a large enough effect; inconclusive means small, poorly fitted or top-dose-only effect, or another doubt; inactive means no such curve, though single readings can be large or run the other way; cell line not stated here;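 further: phosphodiesterase inhibitor Ro 20-1724 added with compounds to block cAMP breakdown; potency means the concentration at half of the fitted maximal effect; nearly all actives have a fitted effect of over 60% in size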
#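 Cells stably selected in G418 were plated at 2000/well, grown 16-24 hr, then given compounds in DMSO with the PDE inhibitor […] (300 uM solution added) for 30 min at 37C; cAMP was read by HTRF.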
# pAkt inh: inhibitors of Akt phosphorylation; Neuro2A IGF-stimulated pAkt S473 HTRF, 20 min; active compounds read low; activity change, % for hits at 50 µM; 0.32% of 360,000 active; in the data active means activity change below about -80%; inconclusive means mostly about -51% to -80%; further: on the % scale 0 is the no-effect control and ±100 the full control effect
#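 Single-point screen (50 µM final compound) in Neuro2A cells stimulated 20 min with 6 nM IGF at 37 deg C. After lysis, Ser473-phosphorylated Akt read by HTRF (ex 330 nm, em 615/665 nm) as the 665/615 ratio.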
# KCNH2 3.1 block: KCNH2 3.1 (human) potassium channel inhibition. U2OS KCNH2 3.1, thallium flux FluxOr; active compounds read low. 0.95% of 340,000 active. activity change, % (tested at about 1.8 µM). AID 720553;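 active means maximum activity change below -70%; inconclusive means maximum activity change from -70% to -50%; inactive means maximum activity change above -50%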;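 further: thallium influx rate constant from kinetic fluorescence after stimulation buffer; on the % scale 0 is the no-effect control and ±100 the full control effect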
#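 Normalized rate constant (relative to positive and negative DMSO controls) derived from a 2 min kinetic fluorescence read after stimulation; U2OS cells expressing the 3.1 isoform via virus at 1.77 x 10^8 /mL.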
# KCNH2 WT inh: blocks the wildtype human KCNH2 potassium channel. U2OS, BacMam KCNH2, thallium flux FluxOr; active compounds read low. activity change, % at 1.84 µM. 0.37% of 340,000 active;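 active means maximum activity change below -70%; inconclusive means maximum activity change between -70% and -50%; inactive means maximum activity change above -50%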; further: on the % scale 0 is the no-effect control and ±100 the full control effect
# Target sequence (Q12809 whole entry, looked up): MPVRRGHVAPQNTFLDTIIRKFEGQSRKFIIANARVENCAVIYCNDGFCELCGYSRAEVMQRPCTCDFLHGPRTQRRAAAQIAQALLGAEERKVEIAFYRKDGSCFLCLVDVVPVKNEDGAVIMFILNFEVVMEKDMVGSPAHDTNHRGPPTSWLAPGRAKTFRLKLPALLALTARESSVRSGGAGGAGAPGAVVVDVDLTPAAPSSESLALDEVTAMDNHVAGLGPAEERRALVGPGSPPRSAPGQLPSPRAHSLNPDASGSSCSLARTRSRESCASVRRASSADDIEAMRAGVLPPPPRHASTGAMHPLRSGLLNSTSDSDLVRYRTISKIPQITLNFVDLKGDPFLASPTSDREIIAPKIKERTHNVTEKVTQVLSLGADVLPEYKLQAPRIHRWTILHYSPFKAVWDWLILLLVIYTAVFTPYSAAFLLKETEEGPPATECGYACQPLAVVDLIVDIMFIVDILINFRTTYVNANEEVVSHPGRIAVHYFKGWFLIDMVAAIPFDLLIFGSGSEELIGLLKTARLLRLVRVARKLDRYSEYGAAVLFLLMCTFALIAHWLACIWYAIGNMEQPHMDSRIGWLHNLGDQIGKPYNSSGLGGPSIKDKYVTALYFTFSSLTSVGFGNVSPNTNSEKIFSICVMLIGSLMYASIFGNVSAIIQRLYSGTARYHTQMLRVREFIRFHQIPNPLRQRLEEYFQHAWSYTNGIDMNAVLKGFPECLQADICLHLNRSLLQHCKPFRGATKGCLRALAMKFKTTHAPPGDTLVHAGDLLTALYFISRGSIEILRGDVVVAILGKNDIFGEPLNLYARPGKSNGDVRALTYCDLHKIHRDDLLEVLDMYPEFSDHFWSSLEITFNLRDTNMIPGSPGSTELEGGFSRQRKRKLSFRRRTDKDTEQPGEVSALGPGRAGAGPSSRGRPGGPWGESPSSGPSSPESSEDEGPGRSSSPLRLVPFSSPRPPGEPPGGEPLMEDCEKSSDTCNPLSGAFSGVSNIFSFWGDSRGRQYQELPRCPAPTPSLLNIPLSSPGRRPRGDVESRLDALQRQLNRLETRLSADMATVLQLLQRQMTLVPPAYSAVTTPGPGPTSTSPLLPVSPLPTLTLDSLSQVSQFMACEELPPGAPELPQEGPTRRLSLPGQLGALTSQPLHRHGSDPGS
#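 U2OS cells transduced with wild-type KCNH2 virus are loaded with FluxOr dye for 45 min, and thallium flux is measured in kinetic reads before and after stimulation buffer. Rate constants are normalized to DMSO controls.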
# Starred values were filed as active, the others as inactive; i = inactive; ? = inconclusive; . = not tested or not shown; [ ] = dose if it differs, or a comment. Hits are enriched below; roughly 1.6% of the tested compounds scored in any of these assays.
SMILES,gsp antagonist,Glioma ERSR ind,gsp agonist,pAkt inh,KCNH2 3.1 block,KCNH2 WT inh
Cc1cc(C)c(C(=O)N2CCCC(N3CCN(c4cccc(C(F)(F)F)c4)CC3)C2)o1 (stereo not given),50µM*,-1%,?,i,8,8
O=C(Oc1ccccc1C(=O)Nc1ccccc1)c1ccc(Br)c([N+](=O)[O-])c1,?,32µM*,-4%[15.4 µM],i,10,-3
COc1ccc(OCC(=O)NNC(=O)CCc2ccccc2)cc1,3%,-3%,15%,i,17,-5
O=C(c1ccc(S(=O)(=O)N2CCCCC2)cc1)N1CCCc2ccccc21,-3%,-4%,-14%,-108%*,-11,-3
CC(=O)c1cccc(NC(=O)CC2CCCC2)c1,0%,-1%,3%,i,3,-5
COc1ccc(C(=O)NCc2ccncc2)cc1S(=O)(=O)N1CCOCC1,4%,-1%,17%,i,10,-11
Cc1cccc(CNC(=O)c2cnn(-c3nccc(-c4cccs4)n3)c2C2CC2)n1,.,-5%,.,.,.,.
CCn1c(SCC(=O)NCc2ccco2)nnc1-c1ccc(N(C)C)cc1,.,-5%,.,.,.,.
CC(=O)NC(O)C(=O)c1ccccc1 (stereo not given),1%,-1%,-4%,-109%*,11,5
CCC1(C2CCN(C(=O)c3ccccc3C)CC2)NC(=O)N(CCc2scnc2C)C1=O (stereo not given),.,-5%,.,.,.,.
O=C(NC(CC(=O)N1CCN(c2ccc([N+](=O)[O-])cc2)CC1)c1ccccc1)c1ccccc1Cl (stereo not given),-5%,-4%,-22%,i,-107*,-117*
CC(C)c1nnc(NC(=O)c2nc(S(=O)(=O)Cc3ccccc3)ncc2Cl)s1,25µM*,-19%,-3%[15.4 µM],i,13,0
Cc1oc(-c2cc(F)ccc2F)nc1CN1CCN(c2ncnc3ccccc23)CC1,?,-3%,6%,i,-18,5
COc1cccc(C2CNC3(CCCC(C)C3)c3[nH]c4ccccc4c32)c1OC (stereo not given),2%,0%,-55%,i,-31,-3
CCCCCCc1nc2c(=O)[nH]c3ccccc3c2o1,12%,-3%,-5%,-87%*,-1,3
COC(=O)c1cc(=O)nc2sc3cc(OC)ccc3n12,9%,-4%,17%,-114%*,-11,2
Cc1cc(C)c(S(=O)(=O)N2CCN(c3ccc([N+](=O)[O-])c(-n4nc(C)cc4C)c3)CC2)c(C)c1,-8%,-1%,12%,i,-10,-17
COC(=O)c1[nH]c2cc(OC)ccc2c1NC(=O)CCN1CCN(c2cccc(C)c2C)CC1,-17%,-6%,2%,i,-91*,6
CC1CC(C)CN(C(=O)COC(=O)/C=C/c2cccc([N+](=O)[O-])c2)C1 (stereo not given),3%,-3%,-6%[15.4 µM],i,-109*,4
CCCCNCC1C(Oc2ccc(Cl)cc2)C(=O)N1c1ccccc1C (stereo not given),-2%,-7%,17%[15.4 µM],i,-94*,5
COc1ccc(S(=O)(=O)NCc2csc(C)n2)cc1OC,12%,-1%,28%,i,2,7
COc1cc(C(=O)N2CCC(N3CCCCCC3)CC2)cc(OC)c1OC,5%,-3%,13%,-122%*,1,9
N#Cc1ccc(NC(=O)COc2ccccc2C(=O)Nc2ccccc2)cc1,.,0%,.,.,.,.
COc1cccc(-c2ccc(O)c(CNCc3cccc(OC)c3OC)c2)n1,.,-3%,.,.,.,.
COc1ccccc1C(=O)N[C@@H]1c2ccccc2C2(CCN(Cc3c(O)cccc3OC)CC2)[C@H]1O,.,-1%,.,.,.,.
SMILES,gsp antagonist,Glioma ERSR ind,gsp agonist,pAkt inh,KCNH2 3.1 block,KCNH2 WT inh
CCCCOc1ccc(N(CC(=O)NCCOC)C(=O)CCC(=O)Nc2ccccn2)cc1,32µM*,-4%,-10%,i,2,6
O=C(O)Cc1cccc(OCCCN(Cc2cccc(C(F)(F)F)c2Cl)CC(c2ccccc2)c2ccccc2)c1,.,11%,.,.,.,.
CC(C)CCn1c(=O)c2ccccc2n2c(CCC(=O)NCC3CCCO3)nnc12 (stereo not given),6%,-1%,32µM*,i,-1,9
Cc1ccccc1OCC(=O)Nc1cc(C)c(O)c(-c2nc3ccccc3o2)c1,.,-5%,.,.,.,.
COc1ccc(SCC(c2ccccc2)N2CCN(CC(C)C)CCC2=O)cc1 (stereo not given),.,-1%,.,.,.,.
CN1CCC(=O)N([C@H](CSc2ccccc2)c2ccccc2)CC1,7%,3%,.,i,-124*,13
Cc1cnc(-n2ncc(C(=O)N(CCO)C(C)C)c2-c2cccs2)nc1-c1ccc(F)cc1,.,2%,.,.,.,.
Cc1nn(C)cc1CN1CCOc2ccc(CN3CCC(Oc4cccnc4)CC3)cc2C1,.,1%,.,.,.,.
COc1cccc(OC)c1OCCCCN1CCC(Cc2ccccc2)CC1,7%,-10%,8%[15.4 µM],i,-71*,-8
CC(=O)/C(N=Nc1c(C)n(C)n(-c2ccccc2)c1=O)=C(\C)O,2%,0%,11µM*,i,11,-1
Cc1cc(C(=O)Nc2cccc(-c3nc(CNC(=O)c4ccccc4C(F)(F)F)c(C)o3)c2)c(C)o1,.,-2%,.,.,.,.
CCC1CN(CCNC(=O)c2cccc(C(=O)OC)c2)Cc2cc(OC)ccc2O1 (stereo not given),.,-2%,.,.,.,.
COc1ccc(C(=O)Nc2nc3ccc4nc(C)sc4c3s2)cc1,13%,-4%,3%,i,-94*,12
CSc1cccc(NC(=S)N(Cc2ccc(C)cc2)Cc2cccnc2)c1,-5%,3%,-2%[15.4 µM],i,-89*,9
COc1ccc(Cl)cc1NC(=O)c1ccc2c(SCC(=O)O)c3c(nc2c1)CCCC3,-2%,-6%,-3%,i,-2,-22
Cc1ncc2c(c1CNC(=O)c1ccc3c(c1)OCO3)CCN(C(=O)c1scc3c1CCCC3)C2,.,-5%,.,.,.,.
COc1cc(C2C=C(C34CC5CC(CC(C5)C3)C4)NC(=S)N2)cc(OC)c1OC (stereo not given),?,-2%,3%,-113%*,30,-2
Cc1ccc(NC(=O)c2ccc3c(c2)N(CC(=O)N2CCCCC2)C(=O)C(C)(C)O3)cc1,-14%,-1%,4%,-121%*,-12,11
CCOC(=O)N1CCN(c2ccc(C(=O)c3ccccc3)cc2F)CC1,32µM*,2%,-16%,i,-5,-10
CC1CN(CC(=O)NCCC2COc3ccccc3O2)Cc2cc(Cl)ccc2O1 (stereo not given),.,-5%,.,.,.,.
CCCCCC/C=C/c1ccc(OC)c(C2C3C=CCC(C)C3C(=O)N2Cc2ccccc2)c1 (stereo not given),.,-5%,.,.,.,.
CC(C(=O)O)c1ccc(/C=C2\CCCCC2=O)cc1 (stereo not given),.,-2%,.,.,.,.
COC(=O)c1ccccc1S(=O)(=O)Oc1ccc(-c2ccc(C(=O)O)cc2)cc1,28µM*,5%,2%[15.4 µM],i,17,-5
CCOc1ccc(-c2nc(CSCC(=O)N3CCN(c4cccc(OC)c4)CC3)c(C)o2)cc1,40µM*,-6%,?,i,0,-3
CCOc1ccc(C(=O)NCCN(C)C)cc1,10%,-6%,-16%,i,10,26
